Shown are actives, neighbours in structure and some others; about 1.3% of the full set was active somewhere.
Smad3 FoxH1 inh: Smad3 (human) transcription factor binding inhibition. P84022. TR-FRET Smad3/Dy647-FoxH1 peptide binding, europium anti-His. inhibition, % at 25 µM. actives 0.29% (n = 88,000);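 active means compounds that reduce the energy-transfer binding signal between the protein and its labelled peptide by more than half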;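 further: 0% = Smad3 plus labelled peptide maximal FRET and 100% = peptide-only background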
S1P2 blocker: blocks the human S1P2 receptor | inhibition, % at 5 µM | cell-based S1P2 antagonist assay, inhibition at 5 uM | actives 0.21% (n = 97,000); in the data active means inhibition above about 45%;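 further: CRE beta-lactamase reporter cells expressing human S1P2 stimulated with S1P; 0% = agonist at EC80 alone and 100% = agonist plus reference antagonist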
GALR2 blocker: blocks the human galanin receptor 2; O43603; GALR2-expressing cells, antagonist mode; inhibition, % at 4 µM; actives 0.39% (n = 140,000); in the data active means inhibition above about 27%;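 further: cells stimulated with galanin 1-16 at roughly its EC80; 0% = agonist challenge control and 100% = basal control without agonist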
Target sequence (O43603 whole entry, looked up): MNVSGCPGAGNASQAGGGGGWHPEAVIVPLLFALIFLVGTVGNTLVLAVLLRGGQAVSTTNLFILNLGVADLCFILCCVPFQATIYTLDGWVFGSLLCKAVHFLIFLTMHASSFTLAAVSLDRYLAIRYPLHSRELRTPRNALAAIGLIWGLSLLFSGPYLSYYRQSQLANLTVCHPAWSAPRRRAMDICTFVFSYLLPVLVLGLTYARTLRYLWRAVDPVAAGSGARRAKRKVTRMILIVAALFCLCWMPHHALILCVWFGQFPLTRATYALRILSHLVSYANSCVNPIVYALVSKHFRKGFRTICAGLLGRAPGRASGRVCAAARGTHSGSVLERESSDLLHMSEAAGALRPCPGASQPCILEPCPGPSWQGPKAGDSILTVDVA
GALR2 agonist: GALR2 (human) receptor agonism; activation, % (concentration not given with the values); GALR2-expressing cells, agonist activation read-out; actives 0.48% (n = 140,000); O43603; AID 803; in the data active means activation above about 5%, passing the limit was not always enough;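 further: 0% = vehicle buffer wells and 100% = reference agonist at full effect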
S1P2 ag: activates the human S1P2 receptor | S1P2-expressing cell line, agonist reporter read-out | activation, % at 4.5 µM | actives 0.46% (n = 97,000); in the data active means activation above about 16%;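 further: 0% = vehicle low control and 100% = maximal reference agonist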
Candida biofilm: kills Candida albicans biofilms. C. albicans biofilm + clotrimazole, Alamar Blue. inhibition, % at 6 µM. actives 0.14% (n = 85,000). AID 834;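 active means inhibition above 20%; inactive means inhibition below 20%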;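 further: preformed 24 hr biofilms exposed to compound for 48 hr; 0% = biofilm without compound and 100% = blank killed by clotrimazole plus chlorhexidine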
* hit, by the source's call; x = no result given; [ ] = another dose, or the depositor's remark.

SMILES	Smad3 FoxH1 inh	S1P2 blocker	GALR2 blocker	GALR2 agonist	S1P2 ag	Candida biofilm
CC(=O)O[C@H]1CC[C@@]2(C)C(=CC[C@H]3[C@H]2CC[C@]2(C)[C@@H]4[C@@H](C)[C@]5(CC[C@H](C)CN5)O[C@@H]4C[C@@H]32)C1	8	x	x	x	x	x
CCOC(=O)Cc1nc2ccccc2[nH]1	7	-11	5	5.4*	-5	3
CCOC(=O)c1cc(C#N)c(Oc2ccccc2OC)nc1-c1ccccc1	x	7	9	-1	-7	x
COc1ccc(C2OC(=O)CC2C(=O)N2CCN(c3cc(Cl)ccc3C)CC2)cc1OC (configuration not stated)	3	-24	-9	-2	-2	10
NS(=O)(=O)c1ccc(N2N=C(c3ccccc3)CC2c2cccc(F)c2)cc1 (configuration not stated)	x	x	-11	5.9*	x	x
COC(=O)CCC(=O)NC(=S)Nc1sc(C)c(C)c1C(N)=O	x	x	9	1	x	x
COc1ccc(S(=O)(=O)Nc2ccc(N(C)C(C)=O)cc2)cc1	-12	4	-8	0	-4	42*
COc1cc2c(cc1OC)C(=S)NC(C)(C)C2	-20	-31	-1	-1	-1	1
CC(C)OCCCNC(=O)c1c(N)n(/N=C/c2cccs2)c2nc3ccccc3nc12	x	-28	-18	3	18*	x
CC(=O)c1cc2c(cc1NC(=O)c1cc(C)nn1-c1ccccc1)OCO2	0	x	9	15*	x	3
CCOC(=O)N1CCN(C(=O)c2cnc(Nc3ccccc3OC)c3ccccc23)CC1	-8	x	12	7.0*	x	10
COC(=O)c1ccc(NC(=O)COc2ccc(C3C(C#N)=C(N)Oc4c3ccc3ccccc43)cc2OC)cc1 (configuration not stated)	x	63*	11	-1	-7	x
NC(=O)c1ccc(NC(=O)C2CCCO2)cc1 (configuration not stated)	-3	6	-2	-3	219*	5
O=C(Cn1c(=O)oc2cc(S(=O)(=O)N3CCCCCC3)ccc21)NC1CCCCCCC1	-5	3	13	-3	-5	7
CN(Cc1cccs1)C(=O)CSc1nnnn1C	5	2	-1	-2	-1	-4
Cc1ccc(C)c(S(=O)(=O)N2CCN(C(C)C(=O)Nc3ccccc3-c3ccccc3)CC2)c1 (configuration not stated)	x	x	19	0	x	x
CCCNC(=O)C(=O)Nc1ccc(N(C)C)cc1	91*[fluorescence artefact?]	-2	7	-2	-4	5
O=C(Cn1ncc2c(=O)oc3ccccc3c21)N1CCc2ccccc2C1	2	x	-6	-1	x	22*
O=S1(=O)OC(c2ccc(O)cc2)(c2ccc(O)cc2)c2ccccc21	97*	x	x	x	x	x
Cc1cc(C)c2nc(C(F)(F)F)nc(NCCCN3CCOCC3)c2c1	11	-26	-1	1	-6	4
Cc1ccc(C2SCC(=O)N2Cc2cn3ccsc3n2)o1 (configuration not stated)	64*[fluorescence artefact?]	10	0	0	-11	2
Cc1ccc(-n2ncc3c(N4CCN(c5ccccc5)CC4)ncnc32)c(C)c1	-6	60*	8	0	-4	1
COc1cc2c(cc1OC)C(CC#N)=NC(C)(C)C2	5	-46	-3	-2	18*	0
C/C(Nc1ccc(Cl)cc1)=C(/C#N)C(N)=O	7	12	-8	1	-6	50*
COc1ccc2c3c([nH]c2c1)[C@H]1C[C@@H]2[C@H](C[C@@H](O)[C@H](OC)[C@H]2C(=O)O)CN1CC3	11	x	x	x	x	x
SMILES	Smad3 FoxH1 inh	S1P2 blocker	GALR2 blocker	GALR2 agonist	S1P2 ag	Candida biofilm
COc1ccc(C[C@@H]2C(=O)N[C@H](C)C(=O)N(C)[C@@H]3Cc4ccc(cc4)Oc4cc(ccc4O)C[C@@H](C(=O)N[C@@H](C)C(=O)N[C@H](C)C(=O)N2C)N(C)C3=O)cc1	11	x	x	x	x	x
c1nc(NCC2CCCO2)c2[nH]cnc2n1 (configuration not stated)	7	6	0	-1	-7	-1
Cc1ccccc1OCCn1cc(/C=C(\C#N)C(=O)NCc2ccco2)c2ccccc21	x	x	-5	1	x	x
O=C(O)CCCNc1cc(N2CCC3(CC2)OCCO3)c2noc3c2c1C(=O)c1ccccc1-3	98*[fluorescence artefact?]	-30	-6	-2	3	-1
O=C(NC(Cc1c[nH]c2ccccc12)C(=O)NCc1ccc(F)cc1)OCc1ccccc1 (configuration not stated)	x	x	-3	-2	x	x
O=C(Nc1ccc(Oc2ccc(NC(=O)C3CCCO3)cc2)cc1)C1CCCO1 (configuration not stated)	-8	x	-1	-1	x	-2
COc1ccc(Cc2nc(C(=O)NCc3ccccc3OC)cs2)cc1	x	1	3	-1	-4	x
O=C(c1ccc2c(c1)OCCCO2)c1cccs1	8	11	1	0	-5	6
CCn1c2ccccc2c2cc(Nc3cc(C)nc4ncnn34)ccc21	0	x	34*	3	x	4
CCCC(CCC)C(=O)Nc1cccc(C(=O)O)c1	0	-2	-1	-2	0	2
CC(C)(C)c1ccc(CSc2nnc(-c3ccccn3)n2Cc2ccco2)cc1	x	1	-6	-2	32*	x
Oc1ccc(Cc2nccc3cc(O)c(O)cc23)cc1O	89*	x	x	x	x	x
O=[N+]([O-])c1cccc(/C=N/Nc2ccc3ccccc3n2)c1O	4	x	x	x	x	x
COc1ccc(OCCNc2cc(N3CCCCC3)ccc2[N+](=O)[O-])cc1	x	-33	2	-3	-1	x
Cc1cc2c(=O)n(CC(=O)N3CCN(c4ccc(F)cc4)CC3)cnc2s1	9	16	-12	0	31*	1
O=C(Cc1ccccc1)NC(=S)Nc1cccc(C(F)(F)F)c1	x	8	-14	1	-2	x
COc1ccccc1CCn1c(N)c(C#N)c2nc3ccccc3nc21	x	-31	-20	2	16*	x
C=C(C)CNC(=S)N/N=C1\CCCCc2ccccc21	x	x	6	6.1*	x	x
Nc1nc(-c2ccccc2)cn1N	x	5	-16	-1	-1	x
O=C1SC(c2ccccc2)=N/C1=C/c1ccco1	-5	23	-18	-1	59*	0
CN(C)c1ccc(/C=C/C(O)=C2/C(=O)N(C)C3(C)CC2c2ccccc2O3)cc1 (configuration not stated)	7	69*	8	4	-2	6
COc1ccc(C(=O)C(CO)Oc2ccccc2OC)cc1OC (configuration not stated)	x	13	-7	-2	19*	x
O=C(O)c1cc2nc(C3CC3)cc(C(F)(F)F)n2n1	2	6	5	-3	-3	-2
CC1=CC(C)(C)Nc2ccc(C)cc21	73*	8	-2	0	-6	8
O=[N+]([O-])c1cccc(/C=N/NC2=CS(=O)(=O)C=C2)c1	6	x	x	x	x	x
SMILES	Smad3 FoxH1 inh	S1P2 blocker	GALR2 blocker	GALR2 agonist	S1P2 ag	Candida biofilm
COc1ccccc1CCNC(=O)CCn1c(=O)oc2ccccc21	-5	6	1	-2	-5	8
CCN(Cc1nc2ccccc2c(=O)[nH]1)Cc1nc2cc(OC)c(OC)cc2c(=O)[nH]1	7	-63	-9	-1	18*	10
COc1ccccc1C1CN(c2ccccc2)N=C1c1cccs1 (configuration not stated)	10	-32	-2	61*	33*	-1
COc1ccc(Cn2c(N)c(C#N)c3nc4ccccc4nc32)cc1OC	-7	-85	-9	3	21*	9
CCNC(=S)N/N=C1\CCCCc2ccccc21	x	x	5	1	x	x
CCc1nnc2n1N=C(c1ccc(-c3cc(Cl)ccc3Cl)o1)CS2	4	-10	-4	1	1	24*
COc1cc2c(cc1OC)C1=C(C#N)CN(CC(=O)O)CN1CC2	-6	-28	-8	-1	23*	6
